These results are taken from PubChem BioAssay (NCI).

The panel holds about 79,000 compounds, 15% with a hit somewhere; the sample as a whole holds those more often. Unmarked numbers belong to inactive results. Calls of active or inactive are those of the source. No stated cut-off is given here; in the data, active means growth inhibition above about 70%; inactive means the rest.

Assay [1] can be described thus: NCI Yeast Anticancer Drug Screen. Data for the rad50 strain (AID 155).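 Further: 0% = growth of vehicle-only cultures of the same strain.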 The conditions noted are these: S. cerevisiae rad50 strain growth inhibition; at 50.0 µM; active compounds read high. Summed up: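 Compounds were tested on a yeast strain with an engineered DNA damage repair alteration; the reported value is growth inhibition normalised to vehicle treatment.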
Assay [2] is described as follows: NCI Yeast Anticancer Drug Screen. Data for the mec2-1 strain (AID 157). The note with it: S. cerevisiae mec2-1 strain, at 50.0 µM, active compounds read high. Summed up:
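mec2-1 yeast strain, carrying an alteration in DNA damage repair or cell cycle control, was exposed to compounds; growth inhibition was measured relative to vehicle-treated controls.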

A short description of assay [3]: NCI Yeast Anticancer Drug Screen. Data for the sgs1 mgt1 strain (AID 161).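 Further: 0% = growth of cultures given vehicle only.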 The conditions noted are these: S. cerevisiae sgs1 mgt1 strain, at 50.0 µM, active compounds read high. The essentials: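 Percent growth inhibition was derived by comparing compound-exposed mutant yeast with vehicle-exposed cultures. The strain carries alterations in DNA damage repair.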
Assay [4] is described as follows: NCI Yeast Anticancer Drug Screen. Data for the cln2 rad14 strain (AID 165).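 Further: 0% = growth equal to vehicle treated cultures.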 The conditions noted are these: S. cerevisiae cln2 rad14 strain, at 50.0 µM, active compounds read high. The essentials:
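Yeast carrying cln2 and rad14 alterations (cell cycle control and DNA damage repair) were exposed to compounds. Growth inhibition was measured against vehicle-treated controls.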

Assay [5] in a line: NCI Yeast Anticancer Drug Screen. Data for the bub3 strain (AID 167). The conditions noted are these: S. cerevisiae bub3 mutant strain, at 50.0 µM, active compounds read high. Summed up:
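Growth of a checkpoint-deficient yeast mutant is measured after compound exposure. Values represent inhibition relative to vehicle.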

The nature of assay [6]: NCI Yeast Anticancer Drug Screen. Data for the mlh1 rad18 strain (AID 175). The note with it: S. cerevisiae mlh1 rad18 strain growth inhibition; at 50.0 µM; active compounds read high. Summed up:
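Growth inhibition of the yeast strain was measured after compound exposure and expressed relative to vehicle-treated controls. The strain carries defined defects in DNA damage repair.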

On to `CCN1CCC2OCOC2C1` (stereo not given), for which the growth inhibition in assay [1] is 8.5%; in assay [2], 2.85%; in assay [3] it was 2.9%; in assay [4], 0.5%; in assay [5], -0.05%; in assay [6], 33.6%.
In the case of `CCCCCCCC(=O)O.[Sn]`, the growth inhibition is -2.25% in assay [1]; -7.35% in assay [2]; -9.6% in assay [3]; -45.9% in assay [4]; 12.1% in assay [5]; -19% in assay [6].
Regarding `NNc1ccc([N+](=O)[O-])cc1`, the growth inhibition in assay [1] was 23.9%; in assay [2], 26.3%; in assay [3] it was 40.9%; in assay [4] it was -10.3%; in assay [5] it was 54.9%; in assay [6] it was 51.6%.
In the case of `Cc1cc(S(=O)(=O)F)ccc1NC(=O)NCc1ccc([N+](=O)[O-])cc1`, the growth inhibition in assay [1] was 2.75%; in assay [2], 15.7%; in assay [3], 24.1%; in assay [4] it was -1.95%; in assay [5] it was 18.1%; in assay [6], 10.1%.
`CCCCC(C(=O)NN)P(=O)(OCC)OCC` (stereo not given): the growth inhibition in assay [1] is -0.9%; in assay [2], -5.2%; in assay [3], 15.8%; in assay [4] it was -14.7%; in assay [5], -1.95%; in assay [6], 0.95%.
For `c1ccc(OP(Oc2ccccc2)(c2ccccc2)(c2ccccc2)c2ccccc2)cc1`, the growth inhibition in assay [1] was 6.05%; in assay [2], 6.6%; in assay [3], 13.4%; in assay [4], -16.4%; in assay [5], -5.1%; in assay [6], -42.6%.
Take `Oc1cccc(Cl)c1`: the growth inhibition in assay [1] is -3.15%; in assay [2] it was -30.1%; in assay [3], 4.75%; in assay [4], 6.1%; in assay [5], -2.45%; in assay [6], 8.3%.
`CCN(CC)CC#N`: the growth inhibition is 3.8% in assay [1]; -2.75% in assay [2]; -6.4% in assay [3]; -0.25% in assay [4]; 3.45% in assay [5]; -0.7% in assay [6].
Turning to `C=CCOCN1c2cc(OC)c([C@@]3(C(=O)OC)C[C@@H]4CN(CCc5c3[nH]c3ccccc53)C[C@](O)(CC)C4)cc2[C@@]23CCN4CC=C[C@@](CC)([C@@H](OC(C)=O)[C@](O)(C(=O)OC)[C@H]12)[C@H]43`, the growth inhibition in assay [1] was -21.2%; in assay [2], -8.75%; in assay [3], 2.35%; in assay [4] it was 0.2%; in assay [5], -0.05%; in assay [6] it was -16.4%.
Take `CNC(=O)c1[nH]cnc1/N=N/N(C)N`: the growth inhibition in assay [1] is 85.2% (active); in assay [2] it was 91.8% (active); in assay [3], 90.5% (active); in assay [4], 87.9% (active); in assay [5], 89% (active); in assay [6] it was 89.3% (active).
As for `Cc1ccc2c(c1)Cc1ccccc1-2`, the growth inhibition in assay [1] is 22.9%; in assay [2], -17.2%; in assay [3] it was 16.9%; in assay [4] it was 23.7%; in assay [5] it was 10.2%; in assay [6], 34.9%.
Regarding `O.[Cr+3].[NH2-].[NH2-].[NH2-].[NH2-].[NH2-].[O-][Cl+3]([O-])([O-])O`, the growth inhibition in assay [1] was 16.6%; in assay [2], 6.85%; in assay [3], -0.4%; in assay [4], 9.75%; in assay [5] it was 3.85%; in assay [6] it was -18.1%.
Regarding `CC(=O)OC1CC2(O)C3CCC4CC(O)CCC4(C)C3CCC2(C)C1C1=CC(=O)OC1` (stereo not given), the growth inhibition in assay [1] is -11.1%; in assay [2] it was -19.9%; in assay [3], -9.9%; in assay [4] it was -6.4%; in assay [5], -32.4%; in assay [6] it was -1.75%.
Turning to `N#CCC(=O)[O][Sn]([c]1ccccc1)([c]1ccccc1)[c]1ccccc1`, the growth inhibition in assay [1] is 98% (active); in assay [2], 98.3% (active); in assay [3], 98.8% (active); in assay [4], 97.8% (active); in assay [5], 97.8% (active); in assay [6] it was 98.7% (active).
Consider `ClCCN(CCCN(CCCl)c1ccccc1)c1ccccc1`, for which the growth inhibition in assay [1] was 11.8%; in assay [2], 12.7%; in assay [3], 32.5%; in assay [4], -8.25%; in assay [5], -5.1%; in assay [6] it was -27.9%.
`O=[N+]([O-])C1CCC(O)C([N+](=O)[O-])C1` (stereo not given) (tested in a mixture with another compound): the growth inhibition in assay [1] was 71.8% (active); in assay [2] it was 37.7%; in assay [3] it was 93.7% (active); in assay [4], 69.3%; in assay [5], 13.6%; in assay [6], 86.8% (active).
With `CCOP(=S)(OCC)Oc1cnn(C)c(=S)c1Cl`, the growth inhibition in assay [1] was 12.8%; in assay [2], -18.6%; in assay [3] it was -0.85%; in assay [4], 10.3%; in assay [5], -4.85%; in assay [6], 8.05%.
Take `C#C[C@]1(O)CC[C@H]2[C@@H]3CCC4=C/C(=N/OC(=O)c5cccc6c(=O)c7ccccc7[nH]c56)CC[C@@H]4[C@H]3CC[C@@]21C`: the growth inhibition in assay [1] was 1.6%; in assay [2] it was -4.5%; in assay [3], 11.3%; in assay [4], 9.7%; in assay [5] it was -24.9%; in assay [6] it was -3.55%.
For the compound `[CH3][Sb]([CH3])([CH3])([I])[I]`, the growth inhibition in assay [1] was 20.4%; in assay [2], -14.1%; in assay [3] it was 0.15%; in assay [4], -12.7%; in assay [5] it was -0.2%; in assay [6], 1.25%.
As for `CC1(C)CN=C(Nc2ccc(Cl)cc2)S1`, the growth inhibition in assay [1] was 13.9%; in assay [2], 1.45%; in assay [3] it was -12.1%; in assay [4], 13.5%; in assay [5], -10.7%; in assay [6] it was -31.2%.
